# Measurements as given in publication PMC7862700, “An all-to-all approach to the identification of sequence-specific readers for epigenetic DNA modifications on cytosine”.
# Assays:
# Experiment in all cases: DAPPL (digital affinity profiling via proximity ligation, sequencing); 10 mM Tris-HCl pH 7.5, 50 mM NaCl, 1 mM DTT, 4% glycerol, room temperature, 30 min; GST-TFs on glutathione beads, 16-mer random dsDNA library, 0.1% formaldehyde crosslink after washing; high values mean tight binding
# FEV = biological target: T1, FEV (Homo sapiens, UniProt Q99581 1-238); settings: protein: recombinant; tags: N-terminal GST; dsDNA, one strand shown
# T1 sequence: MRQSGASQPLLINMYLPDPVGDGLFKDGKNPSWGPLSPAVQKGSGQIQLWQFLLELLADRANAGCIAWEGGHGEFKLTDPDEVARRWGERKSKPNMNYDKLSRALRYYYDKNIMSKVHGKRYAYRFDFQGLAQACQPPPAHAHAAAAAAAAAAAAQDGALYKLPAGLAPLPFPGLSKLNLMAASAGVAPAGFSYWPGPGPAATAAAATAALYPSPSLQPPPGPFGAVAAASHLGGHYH
# In short: (§1)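 Human transcription factors fused to GST were expressed in yeast, captured on glutathione beads, given DNA barcodes and pooled with a GST-only negative control. Pools were incubated with 200 nmole of a 16-mer random double-stranded DNA library in Tris/NaCl/DTT/glycerol buffer at room temperature for 30 min. They were then washed, crosslinked with 0.1% formaldehyde, proximity-ligated (BsaI/T4 ligase, 1 h, 37 °C), PCR-amplified and sequenced on an Illumina NextSeq500. Binding signal is each 6-mer's read frequency for a factor divided by its frequency for the GST control.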
# ETV5 = ETV5 (Homo sapiens, UniProt P41161 1-510); settings: protein: recombinant; tags: N-terminal GST; dsDNA, one strand shown
# Chain of ETV5 (P41161 whole entry): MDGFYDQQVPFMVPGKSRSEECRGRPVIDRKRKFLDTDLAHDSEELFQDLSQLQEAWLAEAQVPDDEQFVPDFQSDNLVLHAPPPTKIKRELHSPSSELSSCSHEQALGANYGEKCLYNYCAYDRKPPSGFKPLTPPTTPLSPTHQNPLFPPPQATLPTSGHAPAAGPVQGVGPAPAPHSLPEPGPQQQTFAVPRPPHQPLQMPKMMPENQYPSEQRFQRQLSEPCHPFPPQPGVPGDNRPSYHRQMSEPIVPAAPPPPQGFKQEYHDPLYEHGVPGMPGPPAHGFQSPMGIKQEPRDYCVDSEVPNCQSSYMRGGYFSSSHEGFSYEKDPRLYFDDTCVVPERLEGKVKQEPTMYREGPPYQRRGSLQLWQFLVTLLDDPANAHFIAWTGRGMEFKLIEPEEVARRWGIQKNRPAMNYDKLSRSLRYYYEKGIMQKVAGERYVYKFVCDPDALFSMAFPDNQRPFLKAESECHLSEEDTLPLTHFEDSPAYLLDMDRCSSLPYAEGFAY
# In short: as §1
# HSF1 = HSF1 (Homo sapiens, UniProt Q00613 1-529); settings: protein: recombinant; tags: N-terminal GST; chain copies: 3; dsDNA, one strand shown
# Chain of HSF1 (Q00613 whole entry): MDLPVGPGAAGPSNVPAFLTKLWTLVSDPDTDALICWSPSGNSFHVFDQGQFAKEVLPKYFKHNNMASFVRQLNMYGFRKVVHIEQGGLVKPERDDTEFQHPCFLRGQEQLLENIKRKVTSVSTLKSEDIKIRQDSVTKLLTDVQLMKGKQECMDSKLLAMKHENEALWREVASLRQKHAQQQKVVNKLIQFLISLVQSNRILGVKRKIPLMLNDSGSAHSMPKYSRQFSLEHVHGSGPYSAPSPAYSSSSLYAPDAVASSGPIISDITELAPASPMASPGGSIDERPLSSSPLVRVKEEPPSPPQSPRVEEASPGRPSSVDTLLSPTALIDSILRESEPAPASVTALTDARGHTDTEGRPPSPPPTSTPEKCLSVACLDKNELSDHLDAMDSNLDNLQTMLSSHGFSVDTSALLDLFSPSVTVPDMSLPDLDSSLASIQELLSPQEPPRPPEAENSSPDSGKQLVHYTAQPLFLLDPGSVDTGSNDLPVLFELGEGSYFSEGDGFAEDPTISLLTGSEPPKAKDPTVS
# In short: as §1
# SPIC = biological target: T2, SPIC (Homo sapiens, UniProt Q8N5J4 1-248); settings: protein: recombinant; tags: N-terminal GST; dsDNA, one strand shown
# T2 sequence: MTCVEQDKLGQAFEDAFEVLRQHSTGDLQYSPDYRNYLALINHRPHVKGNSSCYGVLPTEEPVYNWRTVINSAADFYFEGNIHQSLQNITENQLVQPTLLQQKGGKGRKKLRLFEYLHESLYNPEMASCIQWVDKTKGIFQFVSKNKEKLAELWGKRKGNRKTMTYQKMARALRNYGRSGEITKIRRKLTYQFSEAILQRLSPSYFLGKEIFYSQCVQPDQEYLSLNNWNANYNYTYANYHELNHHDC
# In short: as §1
# ELF4 = ELF4 (Homo sapiens, UniProt Q99607 1-663); settings: protein: recombinant; tags: N-terminal GST; dsDNA, one strand shown
# Chain of ELF4 (Q99607 whole entry): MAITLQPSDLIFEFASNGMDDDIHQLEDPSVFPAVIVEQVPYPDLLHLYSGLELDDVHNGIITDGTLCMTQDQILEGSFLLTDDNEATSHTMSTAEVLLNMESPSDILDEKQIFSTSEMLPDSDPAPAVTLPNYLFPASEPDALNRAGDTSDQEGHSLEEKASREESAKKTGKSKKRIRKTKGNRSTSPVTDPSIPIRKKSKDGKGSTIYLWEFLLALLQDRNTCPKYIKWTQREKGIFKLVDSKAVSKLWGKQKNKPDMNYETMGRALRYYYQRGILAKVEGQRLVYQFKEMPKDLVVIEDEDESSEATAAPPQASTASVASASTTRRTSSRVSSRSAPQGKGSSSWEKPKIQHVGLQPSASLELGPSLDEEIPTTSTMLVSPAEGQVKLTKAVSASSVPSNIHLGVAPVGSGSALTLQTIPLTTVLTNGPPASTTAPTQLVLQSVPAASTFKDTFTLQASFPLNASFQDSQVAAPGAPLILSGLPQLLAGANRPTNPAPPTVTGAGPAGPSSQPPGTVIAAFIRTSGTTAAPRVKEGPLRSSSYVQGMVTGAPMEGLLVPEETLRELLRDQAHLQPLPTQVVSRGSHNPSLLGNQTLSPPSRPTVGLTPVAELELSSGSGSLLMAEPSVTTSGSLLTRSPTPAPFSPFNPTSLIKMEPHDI
# In short: as §1
# ELK4 = biological target: T3, ELK4 (Homo sapiens, UniProt P28324-2 1-405); settings: protein: recombinant; tags: N-terminal GST; dsDNA, one strand shown
# T3 sequence: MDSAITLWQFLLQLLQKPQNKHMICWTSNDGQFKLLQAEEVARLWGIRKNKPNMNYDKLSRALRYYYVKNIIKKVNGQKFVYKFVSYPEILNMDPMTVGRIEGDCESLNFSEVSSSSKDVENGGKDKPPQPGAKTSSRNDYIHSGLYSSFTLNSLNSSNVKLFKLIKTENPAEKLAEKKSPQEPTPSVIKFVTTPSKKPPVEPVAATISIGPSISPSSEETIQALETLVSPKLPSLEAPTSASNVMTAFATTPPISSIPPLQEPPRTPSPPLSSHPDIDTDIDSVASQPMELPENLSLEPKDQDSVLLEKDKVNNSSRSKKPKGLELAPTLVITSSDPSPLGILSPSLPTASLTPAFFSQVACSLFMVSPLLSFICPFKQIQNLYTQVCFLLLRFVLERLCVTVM
# In short: as §1
# ETV2 = biological target: T4, ETV2 (Homo sapiens, UniProt O00321 1-342); settings: protein: recombinant; tags: N-terminal GST; dsDNA, one strand shown
# T4 sequence: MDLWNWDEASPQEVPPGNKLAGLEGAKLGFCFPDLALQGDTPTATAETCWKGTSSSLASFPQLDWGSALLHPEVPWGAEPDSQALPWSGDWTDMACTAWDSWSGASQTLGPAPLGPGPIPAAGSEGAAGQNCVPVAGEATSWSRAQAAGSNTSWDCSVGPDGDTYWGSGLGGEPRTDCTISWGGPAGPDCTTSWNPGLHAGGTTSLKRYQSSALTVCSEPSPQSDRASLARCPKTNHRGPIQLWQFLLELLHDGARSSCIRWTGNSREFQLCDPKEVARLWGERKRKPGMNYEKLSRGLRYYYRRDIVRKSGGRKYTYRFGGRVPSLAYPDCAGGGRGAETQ
# In short: as §1
# ELF3 = biological target: T5, ELF3 (Homo sapiens, UniProt P78545 1-371); settings: protein: recombinant; tags: N-terminal GST; dsDNA, one strand shown
# T5 sequence: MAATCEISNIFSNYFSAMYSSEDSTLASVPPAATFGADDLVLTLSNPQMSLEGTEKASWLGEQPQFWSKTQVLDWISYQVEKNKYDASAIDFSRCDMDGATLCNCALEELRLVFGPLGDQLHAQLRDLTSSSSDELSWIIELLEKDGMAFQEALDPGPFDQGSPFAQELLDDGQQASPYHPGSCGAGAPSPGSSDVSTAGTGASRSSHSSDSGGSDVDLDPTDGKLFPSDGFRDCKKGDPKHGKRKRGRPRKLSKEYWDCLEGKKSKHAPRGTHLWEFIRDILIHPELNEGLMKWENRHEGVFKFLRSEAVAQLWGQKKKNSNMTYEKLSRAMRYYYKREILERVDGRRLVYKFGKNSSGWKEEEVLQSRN
# In short: as §1
# CRX = CRX (Homo sapiens, UniProt O43186 1-299); settings: protein: recombinant; tags: N-terminal GST; dsDNA, one strand shown
# Chain of CRX (O43186 whole entry): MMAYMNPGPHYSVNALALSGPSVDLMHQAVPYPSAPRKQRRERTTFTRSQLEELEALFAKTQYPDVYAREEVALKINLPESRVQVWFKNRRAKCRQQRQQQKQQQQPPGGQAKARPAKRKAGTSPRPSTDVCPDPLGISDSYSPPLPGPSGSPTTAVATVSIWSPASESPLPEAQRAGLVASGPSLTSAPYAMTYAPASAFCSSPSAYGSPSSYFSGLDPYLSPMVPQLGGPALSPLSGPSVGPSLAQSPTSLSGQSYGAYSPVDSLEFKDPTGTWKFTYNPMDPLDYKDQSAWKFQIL
# In short: as §1
# ETV1 = ETV1 (Homo sapiens, UniProt P50549 1-477); settings: protein: recombinant; tags: N-terminal GST; dsDNA, one strand shown
# Chain of ETV1 (P50549 whole entry): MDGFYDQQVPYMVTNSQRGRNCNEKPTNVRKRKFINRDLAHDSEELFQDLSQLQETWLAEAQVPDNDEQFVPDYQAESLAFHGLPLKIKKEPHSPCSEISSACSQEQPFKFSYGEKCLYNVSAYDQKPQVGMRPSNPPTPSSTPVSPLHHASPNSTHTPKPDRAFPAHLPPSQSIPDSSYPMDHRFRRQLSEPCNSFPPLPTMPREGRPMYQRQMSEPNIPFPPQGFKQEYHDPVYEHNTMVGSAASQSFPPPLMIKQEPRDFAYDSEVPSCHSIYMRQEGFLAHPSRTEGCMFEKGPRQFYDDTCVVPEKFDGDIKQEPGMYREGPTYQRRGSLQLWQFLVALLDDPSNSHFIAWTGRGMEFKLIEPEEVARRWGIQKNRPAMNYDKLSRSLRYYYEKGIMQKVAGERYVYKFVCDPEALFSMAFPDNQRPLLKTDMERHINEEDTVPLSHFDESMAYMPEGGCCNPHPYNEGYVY
# In short: as §1
# ERF = biological target: T6, ERF (Homo sapiens, UniProt P50548 1-548); settings: protein: recombinant; tags: N-terminal GST; dsDNA, one strand shown
# T6 sequence: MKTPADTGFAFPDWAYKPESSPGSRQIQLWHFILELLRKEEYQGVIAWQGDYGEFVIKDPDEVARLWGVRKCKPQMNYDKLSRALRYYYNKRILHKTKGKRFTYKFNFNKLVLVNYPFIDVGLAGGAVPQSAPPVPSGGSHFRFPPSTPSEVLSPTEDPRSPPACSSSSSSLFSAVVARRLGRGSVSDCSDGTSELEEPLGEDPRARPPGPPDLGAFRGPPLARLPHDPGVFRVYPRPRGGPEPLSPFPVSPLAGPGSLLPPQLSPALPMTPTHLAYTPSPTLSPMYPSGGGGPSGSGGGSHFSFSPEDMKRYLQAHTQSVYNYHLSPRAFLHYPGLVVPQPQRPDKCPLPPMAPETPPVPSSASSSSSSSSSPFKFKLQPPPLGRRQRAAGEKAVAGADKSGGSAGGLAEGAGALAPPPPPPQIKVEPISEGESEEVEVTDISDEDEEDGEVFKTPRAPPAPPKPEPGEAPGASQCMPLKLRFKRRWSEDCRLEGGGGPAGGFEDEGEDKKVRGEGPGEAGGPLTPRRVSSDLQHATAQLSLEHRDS
# In short: as §1
# ETV3L = biological target: T7, ETV3L (Homo sapiens, UniProt Q6ZN32 1-361); settings: protein: recombinant; tags: N-terminal GST; dsDNA, one strand shown
# T7 sequence: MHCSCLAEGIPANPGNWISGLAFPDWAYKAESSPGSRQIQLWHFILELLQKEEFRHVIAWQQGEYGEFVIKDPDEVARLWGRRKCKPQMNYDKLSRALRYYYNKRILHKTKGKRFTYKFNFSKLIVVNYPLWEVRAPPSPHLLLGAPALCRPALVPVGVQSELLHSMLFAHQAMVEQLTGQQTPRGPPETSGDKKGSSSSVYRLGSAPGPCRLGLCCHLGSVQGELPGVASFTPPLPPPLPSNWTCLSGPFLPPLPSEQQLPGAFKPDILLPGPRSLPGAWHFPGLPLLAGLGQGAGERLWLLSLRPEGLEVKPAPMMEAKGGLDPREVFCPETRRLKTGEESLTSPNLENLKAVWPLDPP
# In short: as §1
# ETS2 = biological target: T8, ETS2 (Homo sapiens, UniProt P15036 1-469); settings: protein: recombinant; tags: N-terminal GST; dsDNA, one strand shown
# T8 sequence: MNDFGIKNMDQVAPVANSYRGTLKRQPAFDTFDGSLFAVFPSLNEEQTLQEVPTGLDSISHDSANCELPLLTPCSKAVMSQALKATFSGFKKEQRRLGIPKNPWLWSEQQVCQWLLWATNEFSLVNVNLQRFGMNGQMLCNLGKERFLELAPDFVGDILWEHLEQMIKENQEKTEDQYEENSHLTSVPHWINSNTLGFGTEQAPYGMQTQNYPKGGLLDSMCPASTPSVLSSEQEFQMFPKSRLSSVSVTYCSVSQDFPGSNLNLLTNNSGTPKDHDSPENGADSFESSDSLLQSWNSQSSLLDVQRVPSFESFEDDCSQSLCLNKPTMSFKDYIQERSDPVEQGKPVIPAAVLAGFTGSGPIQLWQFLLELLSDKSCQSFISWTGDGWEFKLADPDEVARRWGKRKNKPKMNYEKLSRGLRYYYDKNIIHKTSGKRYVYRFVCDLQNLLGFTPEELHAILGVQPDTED
# In short: as §1
# SPDEF = biological target: T9, SPDEF (Homo sapiens, UniProt O95238 1-335); settings: protein: recombinant; tags: N-terminal GST; dsDNA, one strand shown
# T9 sequence: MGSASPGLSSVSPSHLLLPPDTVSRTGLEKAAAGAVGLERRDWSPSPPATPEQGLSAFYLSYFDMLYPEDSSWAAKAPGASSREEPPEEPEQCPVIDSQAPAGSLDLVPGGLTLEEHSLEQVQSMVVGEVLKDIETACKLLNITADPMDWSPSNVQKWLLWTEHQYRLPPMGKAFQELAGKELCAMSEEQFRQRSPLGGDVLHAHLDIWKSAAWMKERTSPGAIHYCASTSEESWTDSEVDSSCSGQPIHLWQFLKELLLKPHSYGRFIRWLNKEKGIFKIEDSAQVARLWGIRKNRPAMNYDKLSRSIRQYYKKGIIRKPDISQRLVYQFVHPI
# In short: as §1
# ETV7 = biological target: T10, ETV7 (Homo sapiens, UniProt Q9Y603 1-341); settings: protein: recombinant; tags: N-terminal GST; dsDNA, one strand shown
# T10 sequence: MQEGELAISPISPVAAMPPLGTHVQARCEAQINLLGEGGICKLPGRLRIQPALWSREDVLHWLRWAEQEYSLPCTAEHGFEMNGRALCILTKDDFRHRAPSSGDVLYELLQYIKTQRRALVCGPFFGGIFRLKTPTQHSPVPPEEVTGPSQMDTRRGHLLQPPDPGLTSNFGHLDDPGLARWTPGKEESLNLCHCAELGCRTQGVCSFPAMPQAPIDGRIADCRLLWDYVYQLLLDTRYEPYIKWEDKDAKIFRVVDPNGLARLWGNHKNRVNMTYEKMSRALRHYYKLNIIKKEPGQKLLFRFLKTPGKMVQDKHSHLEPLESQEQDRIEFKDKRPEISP
# In short: as §1
# ELF5 = biological target: T11, ELF5 (Homo sapiens, UniProt Q9UKW6-2 1-255); settings: protein: recombinant; tags: N-terminal GST; dsDNA, one strand shown
# T11 sequence: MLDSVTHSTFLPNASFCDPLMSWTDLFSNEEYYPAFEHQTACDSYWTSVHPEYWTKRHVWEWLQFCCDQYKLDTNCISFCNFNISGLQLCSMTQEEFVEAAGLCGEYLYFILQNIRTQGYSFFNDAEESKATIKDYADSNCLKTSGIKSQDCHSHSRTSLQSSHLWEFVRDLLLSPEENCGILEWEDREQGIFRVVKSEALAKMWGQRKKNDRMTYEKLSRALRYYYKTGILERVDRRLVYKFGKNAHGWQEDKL
# In short: as §1
# ETV3 = biological target: T12, ETV3 (Homo sapiens, UniProt P41162-2 1-143); settings: protein: recombinant; tags: N-terminal GST; dsDNA, one strand shown
# T12 sequence: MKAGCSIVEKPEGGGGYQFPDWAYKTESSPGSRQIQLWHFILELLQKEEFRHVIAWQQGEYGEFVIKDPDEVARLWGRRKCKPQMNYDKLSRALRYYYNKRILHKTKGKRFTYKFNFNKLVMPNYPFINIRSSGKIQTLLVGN
# In short: as §1
# ETV6 = ETV6 (Homo sapiens, UniProt P41212 1-452); settings: protein: recombinant; tags: N-terminal GST; dsDNA, one strand shown
# Chain of ETV6 (P41212 whole entry): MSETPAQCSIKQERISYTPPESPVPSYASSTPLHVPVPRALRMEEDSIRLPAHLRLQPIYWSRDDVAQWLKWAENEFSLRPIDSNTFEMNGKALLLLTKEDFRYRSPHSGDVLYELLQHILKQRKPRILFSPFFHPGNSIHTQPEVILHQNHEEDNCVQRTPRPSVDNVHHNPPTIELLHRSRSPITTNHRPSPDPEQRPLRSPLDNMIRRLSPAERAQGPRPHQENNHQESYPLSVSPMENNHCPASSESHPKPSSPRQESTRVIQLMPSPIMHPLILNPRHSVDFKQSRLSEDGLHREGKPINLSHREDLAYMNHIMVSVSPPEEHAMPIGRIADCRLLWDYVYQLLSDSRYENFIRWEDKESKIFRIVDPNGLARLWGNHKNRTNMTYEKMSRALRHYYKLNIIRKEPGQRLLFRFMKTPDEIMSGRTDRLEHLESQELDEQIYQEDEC
# In short: as §1
sequence,measurement,setting,value
TTGTTC,binding signal,FEV,"1.43 fold enrichment (6-mer frequency, TF over GST control)"
same,binding signal,ETV5,"1.48 fold enrichment (6-mer frequency, TF over GST control)"
same,binding signal,HSF1,"1.89 fold enrichment (6-mer frequency, TF over GST control)"
same,binding signal,SPIC,"1.48 fold enrichment (6-mer frequency, TF over GST control)"
same,binding signal,ELF4,"1.37 fold enrichment (6-mer frequency, TF over GST control)"
same,binding signal,ELK4,"1.48 fold enrichment (6-mer frequency, TF over GST control)"
same,binding signal,ETV2,"1.48 fold enrichment (6-mer frequency, TF over GST control)"
same,binding signal,ELF3,"1.33 fold enrichment (6-mer frequency, TF over GST control)"
same,binding signal,CRX,"1.43 fold enrichment (6-mer frequency, TF over GST control)"
same,binding signal,ETV1,"1.49 fold enrichment (6-mer frequency, TF over GST control)"
same,binding signal,ERF,"1.63 fold enrichment (6-mer frequency, TF over GST control)"
same,binding signal,ETV3L,"1.44 fold enrichment (6-mer frequency, TF over GST control)"
same,binding signal,ETS2,"1.33 fold enrichment (6-mer frequency, TF over GST control)"
same,binding signal,SPDEF,"1.48 fold enrichment (6-mer frequency, TF over GST control)"
same,binding signal,ETV7,"1.44 fold enrichment (6-mer frequency, TF over GST control)"
same,binding signal,ELF5,"1.55 fold enrichment (6-mer frequency, TF over GST control)"
same,binding signal,ETV3,"1.52 fold enrichment (6-mer frequency, TF over GST control)"
same,binding signal,ETV6,"1.46 fold enrichment (6-mer frequency, TF over GST control)"
